Sa helicase inh: S. aureus DNA helicase inhibition | inhibition, % (test concentration not listed) | purified S. aureus helicase, fluorescence unwinding assay | actives 0.05% (n = 120,000); in the data active means inhibition above about 25%, passing the limit was not always enough;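 further: 0% = mean of negative control wells and 100% = mean of positive control wells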
Sa growth inh: inhibitors of Staphylococcus aureus growth at 42 °C; S. aureus RN4220 growth, OD600, 20 h; active compounds read low; relative growth, % (no concentration beside the values); actives 0.53% (n = 170,000);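 active means relative growth at most 50% at the other temperature and 20+ points below 30 °C, or under 10% at both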
Numbers without * were called inactive. Only a selection was taken, and hits are over-represented in it overall.

How did Clc1ccc(CSC(Cn2ccnc2)c2ccc(Cl)cc2Cl)cc1 (configuration not stated) do in these assays?
Sa growth inh: -0.3*

Results for CCCC1COC(Cn2cncn2)(c2ccc(Cl)cc2Cl)O1 (configuration not stated) ?
Sa helicase inh: 0; Sa growth inh: 5.4*

How did CCN(CC)C(=O)c1ccc(NC(=O)CCn2nc(-c3ccc(Cl)cc3)c3ccccc3c2=O)cc1 do in these assays?
Sa growth inh: 94

What do the screens show for `COc1ccc(C=C(C#N)C#N)c2ccccc12`?
Sa helicase inh: 3; Sa growth inh: 117

How did N#CC(C#N)=C(C#N)c1ccc(Nc2ccccc2)cc1 do in these assays?
Sa helicase inh: -2; Sa growth inh: 85

How did CCn1c2ccccc2c2cc(CN3CCN(C)CC3)ccc21 do in these assays?
Sa helicase inh: 0; Sa growth inh: 95

How did Clc1ccc(CO/N=C(\Cn2ccnc2)c2ccc(Cl)cc2Cl)c(Cl)c1 do in these assays?
Sa growth inh: -0.4*

What do the screens show for `CC(C)(C)N1C(=O)NC(=O)/C(=C/c2ccccc2Cl)C1=O`?
Sa helicase inh: 8; Sa growth inh: 111

Results for Cc1nn(Cc2ccccc2)c(Cl)c1C(=O)OCC(=O)N(C)C1CCS(=O)(=O)C1 (configuration not stated) ?
Sa helicase inh: -9; Sa growth inh: 86

What do the screens show for `CCN(CC)C(=O)c1ccc(NC(=O)Cn2nc(-c3ccccc3)c3ccccc3c2=O)cc1`?
Sa helicase inh: 2; Sa growth inh: 98

Results for CC(C)c1ccc(C(=O)C2CN3CCC2CC3)cc1 (configuration not stated) ?
Sa helicase inh: 20; Sa growth inh: 106

What do the screens show for `CCn1nc(-c2ccccc2)nc2c(=O)n(C)c(=O)nc1-2`?
Sa helicase inh: -133; Sa growth inh: 0.3*

Results for CC1CCP(=S)(N(C)C)O1 (configuration not stated) ?
Sa helicase inh: 8; Sa growth inh: 101

What do the screens show for `CCn1nc(-c2cccnc2)nc2c(=O)n(C)c(=O)nc1-2`?
Sa helicase inh: -20; Sa growth inh: -0.2*

What do the screens show for `O=c1c2ccccc2[se]n1-c1ccccc1`?
Sa growth inh: 0.3*

What do the screens show for `C[n+]1ccsc1-c1ccccc1`?
Sa helicase inh: -17

How did N#CC(C#N)=NNc1ccccc1 do in these assays?
Sa helicase inh: 0; Sa growth inh: 0.0*

Results for CN(C)C(=O)Oc1cccc2cccnc12 ?
Sa helicase inh: 0; Sa growth inh: 102

Results for Cc1oc2ccccc2c1-c1ccc2ccccc2n1 ?
Sa helicase inh: -16; Sa growth inh: 34*

Results for C=CC1CN2CCC1CC2C(OC(=O)c1ccco1)c1ccnc2ccccc12 (configuration not stated) ?
Sa helicase inh: 10; Sa growth inh: 117

What do the screens show for `Cn1c(C(F)(F)F)nn(CN2CC=C(c3ccccc3)CC2)c1=S`?
Sa helicase inh: -4; Sa growth inh: 83

How did c1ccc(Cn2ccnc2)cc1 do in these assays?
Sa growth inh: 84

Results for Clc1ccc(COC(Cn2ccnc2)c2ccc(Cl)cc2Cl)cc1 (configuration not stated) ?
Sa growth inh: -0.6*

Results for O=C1CN=C(c2ccc(F)cc2)c2cc(Br)ccc2N1 ?
Sa helicase inh: 5; Sa growth inh: 97

Results for N#CC(C#N)=Cc1cc2c(cc1Br)OCO2 ?
Sa helicase inh: -2; Sa growth inh: 95

Results for CC#CCNC1CCCCC1 ?
Sa helicase inh: 2; Sa growth inh: 94

Results for Clc1ccc(NCCN2CCCCCC2)nn1 ?
Sa helicase inh: -1; Sa growth inh: 104

How did O=C(CN1CCCC1)c1cccc(C(F)(F)F)c1 do in these assays?
Sa helicase inh: 29; Sa growth inh: 103

Results for O=c1c2ccccc2nc(-c2ccccc2)n1-c1ccccc1 ?
Sa helicase inh: 15; Sa growth inh: 107

Results for Oc1cccc2cccnc12 ?
Sa growth inh: 0.2*

High-throughput results (PubChem)
